Measurements: PubChem BioAssay
Calls of active or inactive are those of the source.

Columns and labels:
[1] = E. coli DRC41 culture turbidity changes, primary screen, E. coli filamentation inducer project, strain DRC41, OD650, 48 h (AID 1152);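 note: E. coli MC1000 strain DRC41 lacking acrAB efflux pump and sulA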; conditions: E. coli DRC41 (acrAB sulA), higher = more signal, called active from +8 up or from −8 down
[2] = small-molecule binders of probe aLefty1, primary screen, biochemical, small-molecule microarray, 635/667 nm fluorescence (AID 1153); conditions: higher = more signal;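 note: score merges spot fluorescence with signal-to-noise ratio from the scanned slide images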
[3] = PSAC antagonists in infected red cells, primary screen, cell-based, P. falciparum Indochina, OD700, 1 h (AID 1154); conditions: P. falciparum Indochina infected RBC osmotic lysis, higher = more signal, called active from +8 up or from −8 down
[4] = PSAC antagonists in infected red cells, primary screen, cell-based, P. falciparum Indochina, OD700, 2 h (AID 1155);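 note: lysis reports solute entry through the parasite surface anion channel PSAC; channel blockers reduce lysis of infected cells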; conditions: P. falciparum Indochina infected erythrocytes, osmotic lysis OD700; higher = more signal, called active from +8 up or from −8 down
[5] = osmotic lysis modulators in infected erythrocytes, primary screen, PSAC antagonist project, cell-based, P. falciparum Indochina, OD700, 3 h (AID 1156); conditions: higher = more signal, called active from +8 up or from −8 down
[6] = PSAC antagonists in infected red cells, primary screen, cell-based, P. falciparum Indochina, OD700, 18 h (AID 1157); conditions: P. falciparum Indochina infected erythrocytes, osmotic lysis OD700, 18 h; higher = more signal, called active from +8 up or from −8 down
[7] = modulators of S6 phosphorylation in cells, primary screen, cell-based, A549, cytoblot, luminescence, serum-stimulated (AID 1158); conditions: A549 phospho-S6 cytoblot, 5 h, higher = more signal;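 note: serum-stimulated A549 lung adenocarcinoma cells; signal is phosphorylated S6 detected by cytoblot immunostaining with HRP secondary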
[8] = target: NADPH oxidase 2 (Homo sapiens) (UniProt P04839); assay: NOX2-dependent H2O2 signal modulators, primary screen, NOX inhibitor project, cell-based, HEK293-NOX2, PMA-stimulated, Amplex Red fluorescence (AID 1159); conditions: 45 min, higher = more signal, called active from +8 up or from −8 down; note: test concentration not given here
Chain of NADPH oxidase 2 (Homo sapiens) (P04839 whole entry, looked up): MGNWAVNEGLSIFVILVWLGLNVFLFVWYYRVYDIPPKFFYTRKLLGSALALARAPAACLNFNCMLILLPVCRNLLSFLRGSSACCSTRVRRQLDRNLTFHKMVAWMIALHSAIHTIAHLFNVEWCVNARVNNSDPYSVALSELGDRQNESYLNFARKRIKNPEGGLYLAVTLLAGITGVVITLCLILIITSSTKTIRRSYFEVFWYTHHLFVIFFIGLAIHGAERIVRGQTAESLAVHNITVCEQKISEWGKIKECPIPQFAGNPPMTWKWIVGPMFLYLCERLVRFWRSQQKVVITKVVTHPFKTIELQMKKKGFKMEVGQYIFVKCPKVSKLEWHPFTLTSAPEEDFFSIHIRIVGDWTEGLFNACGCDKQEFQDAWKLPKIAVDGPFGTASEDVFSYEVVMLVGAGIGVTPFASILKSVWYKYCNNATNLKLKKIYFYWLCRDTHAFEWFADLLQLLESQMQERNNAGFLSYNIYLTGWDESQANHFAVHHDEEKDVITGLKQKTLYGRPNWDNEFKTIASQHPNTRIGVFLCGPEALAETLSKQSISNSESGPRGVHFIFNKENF

[9] = target: NADPH oxidase 4 (Homo sapiens) (UniProt Q9NPH5); assay: NOX4-dependent H2O2 signal modulators, primary screen, NOX inhibitor project, cell-based, HEK293-NOX4, tetracycline-induced, Amplex Red fluorescence (AID 1160); conditions: 45 min, higher = more signal, called active from +8 up or from −8 down
Chain of NADPH oxidase 4 (Homo sapiens) (Q9NPH5 whole entry, looked up): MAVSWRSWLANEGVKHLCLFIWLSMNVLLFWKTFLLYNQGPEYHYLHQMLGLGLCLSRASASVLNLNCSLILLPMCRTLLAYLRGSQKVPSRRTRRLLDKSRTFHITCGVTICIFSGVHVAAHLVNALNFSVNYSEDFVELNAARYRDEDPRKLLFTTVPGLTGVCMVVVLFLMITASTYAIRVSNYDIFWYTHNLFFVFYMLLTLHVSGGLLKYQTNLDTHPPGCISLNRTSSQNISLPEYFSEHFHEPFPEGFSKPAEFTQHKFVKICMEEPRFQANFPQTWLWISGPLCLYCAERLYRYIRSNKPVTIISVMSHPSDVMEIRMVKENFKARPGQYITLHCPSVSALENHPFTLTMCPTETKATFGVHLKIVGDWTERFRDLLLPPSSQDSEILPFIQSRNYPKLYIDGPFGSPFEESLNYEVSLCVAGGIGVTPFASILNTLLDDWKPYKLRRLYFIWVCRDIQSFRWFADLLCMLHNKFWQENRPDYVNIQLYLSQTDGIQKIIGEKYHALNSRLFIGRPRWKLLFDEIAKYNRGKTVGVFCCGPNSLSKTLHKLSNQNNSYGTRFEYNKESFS

[10] = target: NADPH oxidase 5 (Homo sapiens) (UniProt Q96PH1); assay: NOX5-dependent H2O2 signal modulators, primary screen, NOX inhibitor project, cell-based, HEK293-NOX5, Amplex Red fluorescence (AID 1161); conditions: HEK293-NOX5, ionomycin, 45 min, higher = more signal
Chain of NADPH oxidase 5 (Homo sapiens) (Q96PH1 whole entry, looked up): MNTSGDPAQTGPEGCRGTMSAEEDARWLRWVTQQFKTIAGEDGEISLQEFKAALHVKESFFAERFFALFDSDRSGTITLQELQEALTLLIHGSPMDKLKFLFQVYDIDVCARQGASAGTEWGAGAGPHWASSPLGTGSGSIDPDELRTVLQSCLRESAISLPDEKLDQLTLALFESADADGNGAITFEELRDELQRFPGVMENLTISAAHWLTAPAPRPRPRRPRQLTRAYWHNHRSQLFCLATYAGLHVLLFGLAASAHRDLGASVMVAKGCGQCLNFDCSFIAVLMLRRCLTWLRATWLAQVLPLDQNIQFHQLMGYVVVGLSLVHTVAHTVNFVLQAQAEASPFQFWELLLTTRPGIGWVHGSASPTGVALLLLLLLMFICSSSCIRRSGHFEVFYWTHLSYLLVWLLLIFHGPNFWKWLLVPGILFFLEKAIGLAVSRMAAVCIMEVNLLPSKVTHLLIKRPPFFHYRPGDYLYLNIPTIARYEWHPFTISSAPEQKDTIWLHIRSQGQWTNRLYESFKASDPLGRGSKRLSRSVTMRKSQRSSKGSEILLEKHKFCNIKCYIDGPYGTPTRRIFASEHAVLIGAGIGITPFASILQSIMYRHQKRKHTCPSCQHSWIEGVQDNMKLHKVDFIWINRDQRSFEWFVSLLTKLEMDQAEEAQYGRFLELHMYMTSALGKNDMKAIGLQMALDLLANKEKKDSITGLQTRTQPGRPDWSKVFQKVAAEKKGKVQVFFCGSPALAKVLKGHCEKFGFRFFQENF

In the case of `C=CC[C@@]1(C(=O)O)N=C(c2ccc(OCCCO)cc2)O[C@@H]1c1ccccc1`, the z-score [1] is reported as 0.938 (inactive), the composite z-score [2] is reported as -0.146 and the z-score [3] is reported as 11.5 (active). The z-score [4] was 0.526 (inactive), the z-score [5] was 0.208 (inactive) and the z-score [6] was 0.568 (inactive). The z-score [7] was 0.0003, the z-score [8] was 0.0822 (inactive) and the z-score [9] was 1.25 (inactive). For the same molecule, the z-score [10] was 0.448.

For `[N-]=[N+]=Nc1ccccc1C[C@@]1(C(=O)O)N=C(c2ccc(OCCCO)cc2)O[C@@H]1c1ccccc1`, the z-score [1] was -0.265 (inactive), the composite z-score [2] was 0.273 and the z-score [3] was 17.7 (active). For the same molecule, the z-score [4] was 1.37 (inactive), the z-score [5] was -1.14 (inactive) and the z-score [6] was 0.245 (inactive). The z-score [7] was -0.405, the z-score [8] was -0.135 (inactive) and the z-score [9] was 1.27 (inactive). The z-score [10] was 1.24.

In the case of `C=C(C(=O)CC[C@H](OC(=O)c1cccnc1)c1cccc(OCCO)c1)C(C)C`, the z-score [1] is reported as 0.184 (inactive), the composite z-score [2] is reported as 0.0327 and the z-score [3] is reported as 14.4 (active). The z-score [4] was 2.83 (inactive), the z-score [5] was 1.76 (inactive) and the z-score [6] was 1.04 (inactive). For the same molecule, the z-score [7] was -0.0915, the z-score [8] was 0.657 (inactive) and the z-score [9] was -0.0784 (inactive). The z-score [10] was -2.05.

For `COc1cc2c(cc1O)C(C)N(Cc1cc3c(cc1Br)OCO3)CC2` (stereo not given), the z-score [1] was 1.2 (inactive), the composite z-score [2] was -0.0196 and the z-score [3] was 2.87 (inactive). For the same molecule, the z-score [4] was 0.551 (inactive), the z-score [5] was 0.117 (inactive) and the z-score [6] was 0.401 (inactive). For the same molecule, the z-score [7] was 0.36, the z-score [8] was -3.74 (inactive) and the z-score [9] was -2.96 (inactive). It also gave a z-score [10] of -2.91.

In the case of `C=C(/C=C/CNS(=O)(=O)c1ccc(C)cc1)[C@H](O)[C@H]1CCCN1S(=O)(=O)c1ccccc1[N+](=O)[O-]`, the z-score [1] is reported as 0.611 (inactive), the composite z-score [2] is reported as -0.185 and the z-score [3] is reported as 11.5 (active). The z-score [4] was 1.43 (inactive), the z-score [5] was 0.643 (inactive) and the z-score [6] was 0.647 (inactive). For the same molecule, the z-score [7] was 0.229, the z-score [8] was -0.358 (inactive) and the z-score [9] was -1.6 (inactive). It also gave a z-score [10] of -1.6.

For `O=C1O[C@@H](c2ccccc2)[C@@H](c2ccccc2)N2[C@@H](c3ccccc3OCCO)[C@]3(C(=O)Nc4ccccc43)[C@@H](C(=O)NC[C@H](O)c3ccccc3)[C@H]12`, the z-score [1] was -0.275 (inactive), the composite z-score [2] was 0.0112 and the z-score [3] was 5.03 (inactive). For the same molecule, the z-score [4] was 2.2 (inactive), the z-score [5] was -0.526 (inactive) and the z-score [6] was 1.87 (inactive). For the same molecule, the z-score [7] was -0.589, the z-score [8] was 1.43 (inactive) and the z-score [9] was 0.303 (inactive). For the same molecule, the z-score [10] was 1.56.

With `CN(C)CCCNC(=O)[C@@]1(C)c2ccccc2C(=O)N(Cc2cc(C(F)(F)F)cc(C(F)(F)F)c2)[C@H]1c1ccc(CO)cc1` the z-score [1] was -1.2 (inactive), the composite z-score [2] was -0.147 and the z-score [3] was 2.37 (inactive). For the same molecule, the z-score [4] was -0.0111 (inactive), the z-score [5] was 2.17 (inactive) and the z-score [6] was 0.327 (inactive). The z-score [7] was 0.16, the z-score [8] was 0.0342 (inactive) and the z-score [9] was -1.35 (inactive). For the same molecule, the z-score [10] was -2.64.

With `COc1cc(CO)cc(I)c1O[C@H]1C=C(C(=O)NCCO)C[C@@H](N(Cc2ccc(F)cc2)C(=O)C2CCCO2)[C@@H]1O` (stereo not given in full) the z-score [1] was 3.54 (inactive), the composite z-score [2] was -0.147 and the z-score [3] was 1.92 (inactive). The z-score [4] was 0.581 (inactive), the z-score [5] was 1.03 (inactive) and the z-score [6] was 0.23 (inactive). The z-score [7] was -0.0981, the z-score [8] was 0.0499 (inactive) and the z-score [9] was 0.93 (inactive). It also gave a z-score [10] of 0.73.

In the case of `C=C(CCCC)C(=O)CC[C@@H](OC(=O)c1cccnc1)c1ccccc1OCCO`, the z-score [1] is reported as 0.225 (inactive), the composite z-score [2] is reported as -0.101 and the z-score [3] is reported as 22.3 (active). For the same molecule, the z-score [4] was 5.38 (inactive), the z-score [5] was 0.88 (inactive) and the z-score [6] was 0.871 (inactive). For the same molecule, the z-score [7] was 0.315, the z-score [8] was -1.73 (inactive) and the z-score [9] was -0.158 (inactive). For the same molecule, the z-score [10] was -1.44.

In the case of `C=C(/C(=C/C[C@@H](OC(=O)c1ccncc1)c1ccc(OCCO)cc1)c1cc(C(=O)OC)ccc1OC)C(C)C`, the z-score [1] is reported as 0.927 (inactive), the composite z-score [2] is reported as -0.0984 and the z-score [3] is reported as 17.9 (active). The z-score [4] was 2.79 (inactive), the z-score [5] was 2.56 (inactive) and the z-score [6] was 1.02 (inactive). For the same molecule, the z-score [7] was 0.596, the z-score [8] was -2.45 (inactive) and the z-score [9] was -1.24 (inactive). For the same molecule, the z-score [10] was -1.86.

For `C=CCOC(=O)[C@@H]1[C@H]2C(=O)O[C@H](c3ccccc3)[C@H](c3ccccc3)N2[C@H](c2ccc(OCCOC(=O)[C@H]3C[C@H]4C(=O)N[C@@H](CC(C)C)C(=O)N4[C@H]3c3ccc(O)cc3)cc2)[C@@]12C(=O)Nc1ccc(I)cc12`, the z-score [1] was 0.715 (inactive), the composite z-score [2] was 0.0278 and the z-score [3] was 2.42 (inactive). For the same molecule, the z-score [4] was 1.47 (inactive), the z-score [5] was 0.946 (inactive) and the z-score [6] was 0.792 (inactive). For the same molecule, the z-score [7] was 0.171, the z-score [8] was 1.75 (inactive) and the z-score [9] was 1.66 (inactive). It also gave a z-score [10] of 1.36.

In the case of `CN(C)CCCNC(=O)[C@@]1(c2ccc([N+](=O)[O-])cc2)CC(=O)N(CC23CC4CC(CC(C4)C2)C3)[C@@H]1c1ccc(CO)cc1`, the z-score [1] is reported as -3.6 (inactive), the composite z-score [2] is reported as 0.885 and the z-score [3] is reported as 0.924 (inactive). For the same molecule, the z-score [4] was -0.365 (inactive), the z-score [5] was -0.788 (inactive) and the z-score [6] was -0.798 (inactive). For the same molecule, the z-score [7] was -2.28, the z-score [8] was -8.3 (active) and the z-score [9] was -2.09 (inactive). For the same molecule, the z-score [10] was 0.357.

With `O=C1O[C@@H](c2ccccc2)[C@@H](c2ccccc2)N2[C@@H](c3ccccc3OCCO)[C@]3(C(=O)Nc4ccc(C#CCCO)cc43)[C@@H](C(=O)Nc3nc4ccccc4s3)[C@H]12` the z-score [1] was 1.4 (inactive), the composite z-score [2] was 0.13 and the z-score [3] was 2.06 (inactive). For the same molecule, the z-score [4] was 3.56 (inactive), the z-score [5] was 1.59 (inactive) and the z-score [6] was 1.72 (inactive). The z-score [7] was 0.206, the z-score [8] was 1.3 (inactive) and the z-score [9] was 0.352 (inactive). For the same molecule, the z-score [10] was 1.23.

In the case of `COC(=O)[C@@]1(Cc2ccccc2)[C@H]2c3cc(C(=O)N4CCCC4)[nH]c3C[C@H]2CN1C(=O)c1ccccc1`, the z-score [1] is reported as -0.875 (inactive), the composite z-score [2] is reported as 0.269 and the z-score [3] is reported as 4.64 (inactive). The z-score [4] was 0.805 (inactive), the z-score [5] was 0.102 (inactive) and the z-score [6] was 0.717 (inactive). The z-score [7] was 0.177, the z-score [8] was 0.0123 (inactive) and the z-score [9] was -0.696 (inactive). The z-score [10] was -0.713.

In the case of `O=C1C2C=CC(C(O)c3cc(C(F)(F)F)cc(C(F)(F)F)c3)N(Nc3ccc([N+](=O)[O-])cc3)C2C(=O)N1c1ccccc1` (stereo not given), the z-score [1] is reported as -1.58 (inactive), the composite z-score [2] is reported as 0.361 and the z-score [3] is reported as 6.16 (inactive). For the same molecule, the z-score [4] was 2.01 (inactive), the z-score [5] was -6.7 (inactive) and the z-score [6] was 1.24 (inactive). The z-score [7] was -0.431, the z-score [8] was -0.378 (inactive) and the z-score [9] was -2.65 (inactive). It also gave a z-score [10] of -1.68.

With `CC(C)(C)OC(=O)CC[C@]1(C(=O)O)N=C(c2ccc(OCCCO)cc2)O[C@H]1c1ccccc1CN=[N+]=[N-]` the z-score [1] was 0.59 (inactive), the composite z-score [2] was 0.0355 and the z-score [3] was 16.3 (active). For the same molecule, the z-score [4] was 1.36 (inactive), the z-score [5] was 0.0614 (inactive) and the z-score [6] was 0.594 (inactive). The z-score [7] was 0.172, the z-score [8] was 0.433 (inactive) and the z-score [9] was 1.01 (inactive). The z-score [10] was 1.

For `CCCCN1CC=CC23O[C@@H]4C=CCOC(=O)[C@@H]4[C@H]2C(=O)N(CCCO)[C@@H]3C1=O` (stereo not given in full), the z-score [1] was 0.915 (inactive), the composite z-score [2] was -0.0075 and the z-score [3] was -0.062 (inactive). The z-score [4] was -0.921 (inactive), the z-score [5] was 0.836 (inactive) and the z-score [6] was -1.43 (inactive). The z-score [7] was 0.385, the z-score [8] was 0.05 (inactive) and the z-score [9] was -0.101 (inactive). For the same molecule, the z-score [10] was -0.234.
